# From PubChem BioAssay (NCI)
# About 83,000 compounds went through this panel and 20% of them were active in at least one assay; those are over-represented in the sample as a whole.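 Testing used 96-well plates and a 48-hour single-concentration exposure. Example: -40 means 40% of the starting cells died.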 A number with no mark means an inactive call. Active and inactive are the calls of the source. Rule for the calls: active = growth percent below 10; inactive = the rest.
# What was measured:
# Assay in all cases: NCI-60 one-dose screen, 48 h (100 = growth as untreated, 0 = no growth, -100 = all killed)
# [1] = system: SR leukemia; settings: 10 µM unless noted
# [2] = system: RPMI-8226 leukemia; settings: 10 µM unless noted
# [3] = system: OVCAR-8 ovarian; settings: 10 µM unless noted
# [4] = system: OVCAR-5 ovarian; settings: 10 µM unless noted
# [5] = system: OVCAR-4 ovarian; settings: 10 µM unless noted
# [6] = system: SK-OV-3 ovarian; settings: 10 µM unless noted
# [7] = system: IGROV1 ovarian; settings: 10 µM unless noted
# [8] = system: OVCAR-3 ovarian; settings: 10 µM unless noted
# [9] = system: HS 578T breast; settings: 10 µM
# [10] = system: NCI/ADR-RES ovarian; settings: 10 µM unless noted
# [11] = system: T-47D breast; settings: 10 µM unless noted
# [12] = system: BT-549 breast; settings: 10 µM unless noted
# [13] = system: MDA-MB-435 melanoma; settings: 10 µM unless noted
# [14] = system: SW-620 colon; settings: 10 µM unless noted
# [15] = system: MCF7 breast; settings: 10 µM unless noted
# [16] = system: HCT-116 colon; settings: 10 µM unless noted
# [17] = system: HCC-2998 colon; settings: 10 µM
# [18] = system: KM12 colon; settings: 10 µM unless noted
Structure (SMILES),growth [1],growth [2],growth [3],growth [4],growth [5],growth [6],growth [7],growth [8],growth [9],growth [10],growth [11],growth [12],growth [13],growth [14],growth [15],growth [16],growth [17],growth [18]
CC(C)[C@@H]1CC[C@]2(CO2)[C@@H]2C(=O)OCC(C(=O)O)=C[C@H]21,-4.75% (active),-34.6% (active),4.64% (active),22%,12.7%,15.7%,5.4% (active),5.83% (active),-5.29% (active),-12.1% (active),12.3%,-5.36% (active),-6.19% (active),5.52% (active),45.3%,3.63% (active),4.07% (active),2.53% (active)
Cc1ccc(-c2cc3c(SCC(=O)Nc4cc(C(F)(F)F)ccc4Cl)nccn3n2)cc1,-10.2% (active),-12.5% (active),33.1%,84.7%,38.1%,84.3%,52.7%,82.3%,87%,42.5%,101%,81.2%,38.7%,18.2%,14.7%,14.7%,19.5%,
Cc1[nH]n(C(N)=S)c(=O)c1N=Nc1ccc(S(=O)(=O)Nc2ccncn2)cc1,111%,47.2%,106%,111%,95.1%,100%,67.3%,99%,86.2%,104%,109%,143%,136%,102%,88.1%,112%,105%,99.5%
Cc1cc2c(-c3nc4ccccn4c3NC3CCCCC3)c(O)c(O)cc2c(O)c1-c1c(C)cc2c(-c3nc4ccccn4c3NC3CCCCC3)c(O)c(O)cc2c1O,25.8%,31.6%,34.4%,33.7%,27.4%,41.5%,36.2%,32.4%,21.9%,71.9%,11.9%,30.1%,27.5%,28.9%,43%,14.2%,46.2%,29.6%
CNC(=O)c1cc(Oc2cccc3nc(Nc4ccc(Oc5ccccc5)cc4)ccc23)ccn1,30.2%,47.9%,75.8%,83.4%,52.1%,87.1%,92.4%,72.7%,81.9%,72.6%,43.3%,57.2%,66.1%,87.8%,43.2%,48%,94%,67.8%
CSc1nc2ncnc(SC)c2[nH]1,90.3%,106%,103%,102%,101%,79.3%,114%,115%,105%,108%,105%,93.3%,100%,109%,93.1%,81.4%,113%,106%
Clc1ccc2c(NCCCNCc3ccc4c(c3)OCO4)ccnc2c1,-22.9% (active),22%,30.7%,85.8%,59.1%,71.2%,57.3%,63.7%,78.9%,74.3%,-0.471% (active),51.5%,-34.6% (active),28.9%,31.5%,36.5%,5.99% (active),65.4%
Cc1nn(-c2nc3ccccc3[nH]2)c2c1C(c1ccc(O)cc1)CC(=O)N2 (stereo not given),53.7%,101%,55.3%,109%,112%,84.3%,75.9%,93.2%,28.1%,88.5%,88.7%,92.7%,104%,93.5%,109%,101%,123%,60.3%
Nc1c(C(=O)c2ccccc2)sc2nc(-c3cccs3)cc(-c3cccs3)c12,24.4%,57.7%,54.8%,84.5%,62.6%,46%,66.3%,11.9%,53.4%,24.4%,36%,50.9%,-14.4% (active),28.8%,45.9%,16.8%,72.1%,29.1%
CCN1CCN(c2cc(C)nc(N(CCCNc3ccnc4cc(Cl)ccc34)Cc3cccs3)n2)CC1,-34% (active),-33.6% (active),15.7%,69.8%,30.4%,65.5%,10.3%,-2.11% (active),-22.4% (active),28.5%,-18.7% (active),-20.6% (active),-79.8% (active),-8.17% (active),12.3%,10.8%,-27.2% (active),35.4%
CCN1CCN(c2nc(C)cc(N(CCCNc3ccnc4cc(Cl)ccc34)Cc3ccc4c(c3)OCO4)n2)CC1,-45.2% (active),-41.9% (active),-12.4% (active),51.6%,2.74% (active),33.3%,0.209% (active),-28.3% (active),-44.8% (active),30.2%,-60.9% (active),-53.1% (active),-86.8% (active),-32.3% (active),7.69% (active),-9.36% (active),-40.3% (active),23.7%
Cc1oc2c(C(=O)N/N=C\c3ccc(O)cc3O)c[nH]c2c1C,8.4% (active),25.3%,13.7%,30.7%,10.8%,20.6%,24.1%,-16% (active),58.2%,1.19% (active),25.7%,-8.94% (active),42.8%,39.3%,8.09% (active),10.8%,9.7% (active),28.9%
CCCCCCCC(=O)SCC/C=C/[C@@H]1CC(=O)NCc2nc(co2)C2=N[C@@](C)(CS2)C(=O)N[C@@H](C(C)C)C(=O)O1,10.7%,3.09% (active),0.95% (active),-5.93% (active),12.2%,-12.7% (active),-23.2% (active),-45.6% (active),4.63% (active),5.57% (active),-5.12% (active),13.2%,-31.8% (active),-29.2% (active),14.9%,-63.2% (active),-68.8% (active),1.36% (active)
CCC1(/C=N/NC(N)=S)NC(=O)NC1=O (stereo not given),91.1%,103%,98.1%,109%,109%,83.9%,113%,119%,104%,111%,104%,103%,105%,114%,97.7%,101%,115%,113%
CCN(CC)C(=O)C[N+](C)(C)CCOC(c1ccccc1)c1ccccc1,108%,114%,110%,100%,89.5%,107%,102%,103%,112%,99.1%,105%,99.3%,93.2%,111%,93.4%,99.4%,93%,102%
Cc1cc2c(-c3nc4ccccn4c3NC34CC5CC(CC(C5)C3)C4)c(O)c(O)cc2c(O)c1-c1c(C)cc2c(-c3nc4ccccn4c3NC34CC5CC(CC(C5)C3)C4)c(O)c(O)cc2c1O,13.1%,24.4%,12.3%,29.3%,21.4%,-11.1% (active),21.3%,27.6%,21.8%,9.01% (active),-0.388% (active),9.45% (active),16.5%,23.5%,12.3%,12%,31%,19.8%
CC(C)=CCc1cc2c(cc1O)C1=C(C(=O)C3=C(C1=O)S(=O)(=O)CCN3)C(C=C(C)C)O2 (stereo not given),2.02% (active),9.78% (active),-5.83% (active),-72.4% (active),-98.2% (active),-3.23% (active),-30.6% (active),0.0791% (active),11.1%,73.8%,-2.63% (active),-73.6% (active),-52.6% (active),-18.9% (active),-50.7% (active),-24.8% (active),-66% (active),13.6%
